Assay results reported in PubChem BioAssay.

These compounds were tested on Human papillomavirus type 1a E7 protein (residues 1-88) (assay: HPV1a E7 small-molecule binders, primary screen, biochemical, small-molecule microarray, residues 1-88, 635 nm (AID 1129)). Conditions: small-molecule microarray binding, fluorescence 635 nm; higher = more signal.
In the case of C=CC[C@@H]1C=C[C@H](ON=C2c3cc(OC)ccc3O[C@H](c3cccc(OC)c3)[C@H]2O)[C@@H](CO)O1, the composite z-score is reported as -0.133.
COCCOC(=O)N1C(=O)[C@@]2(c3cc(C#CCNC(N)=O)ccc31)[C@H](c1ccc(O)cc1)N1[C@H](c3ccccc3)[C@H](c3ccccc3)OC(=O)[C@H]1[C@@H]2C(=O)N1CCCCCCC1 showed a composite z-score of 0.857.
For CC(C)(C)N1C(=O)[C@H]2[C@H]3[C@H](O)[C@H](O)CC(=NOCc4ccccc4)[C@@H]3CC[C@H]2C1=O, the composite z-score was 0.808.
Compound O=C1C[C@]2(c3ccc([N+](=O)[O-])cc3)C(=O)N(CCN3CCOCC3)c3cc(CO)ccc3[C@H]2N1CC12CC3CC(CC(C3)C1)C2 has a composite z-score of 0.275.
CC[C@@H](c1ccccc1)n1c(=O)n2n(c1=O)[C@H]1[C@H](O)[C@@H]3O[C@@H]3C(=NOCC(C)C)[C@H]1CC2 gave a composite z-score of 0.0566.
With O=C1[C@H]2[C@H]3[C@H](O)[C@H](O)CC(=NO[C@@H]4O[C@H](CO)[C@@H](O)[C@H](O)[C@H]4O)[C@@H]3CC[C@H]2C(=O)N1Cc1ccc2c(c1)OCO2 the composite z-score was 0.782.
Compound CC(C)=C1C(=O)C(c2ccccc2)=C2CN3C(=O)N(CCc4ccccc4)C(=O)[C@]3(Cc3ccc(F)cc3)[C@H]21 has a composite z-score of -0.205.
With CO[C@@H]1COC(=O)CCC[C@@H](C)[C@H](OC)COC(=O)[C@H](Cc2ccccc2)NC(=O)CC=C[C@H]1C the composite z-score was -2.53.
Work on Cc1ccc(F)cc1S(=O)(=O)N[C@@H]1CCN(Cc2ccc(CC(C)C)cc2)C1 yielded a composite z-score of -0.381.
With CC(C)[Si]1(C(C)C)O[C@@H](c2ccccc2)c2cc(C3CC3)nc(-c3ccccc3)c21 the composite z-score was -0.466.
COC(=O)[C@@]1(Cc2ccc(F)cc2)[C@H]2c3cc(C(=O)N(C)C)n(Cc4ccc(OC)c(OC)c4)c3C[C@H]2CN1C(=O)c1ccccc1 showed a composite z-score of -0.267.
CCOC(=O)CCN1C(=O)[C@H]2[C@H]3[C@H](O)C=CC(=O)[C@@H]3CC[C@H]2C1=O was tested, and the composite z-score was 0.621.
Work on C[C@H](c1ccccc1)N1C(=O)[C@H]2[C@@H]3C(=CC[C@H]2C1=O)C(=O)[C@H]1O[C@H]1[C@H]3O yielded a composite z-score of 0.336.
CS(=O)(=O)CCOC(=O)C1=CC(CCCO)=CC(c2cccs2)N(Cc2cccc(OC(F)(F)F)c2)C=C1C(=O)OCCS(C)(=O)=O (configuration not stated) showed a composite z-score of 1.03.
O=C1[C@H]2[C@H]3[C@H](O)[C@H](O)CC(=NO[C@@H]4O[C@H](CO)[C@@H](O)[C@H](O)[C@H]4O)[C@H]3CC[C@H]2C(=O)N1Cc1ccc2c(c1)OCO2 gave a composite z-score of -0.186.
In the case of Cc1cc2c(nc1C)CCCN2CC(C)ON=C1[C@H]2CCn3c(=O)n(-c4ccccc4)c(=O)n3[C@H]2[C@H](O)[C@@H]2O[C@H]12 (some centres not stated), the composite z-score is reported as 0.304.
Cc1cc(C)c(-c2cc([C@H](C)ON=C3[C@H]4CCn5c(=O)n(-c6ccccc6)c(=O)n5[C@H]4[C@H](O)[C@@H]4O[C@H]34)on2)c(C)c1 was tested, and the composite z-score was 0.748.
In the case of COc1ccc([Si](C)(C)[C@@H]2[C@@H](CCO)O[C@]3(C(=O)N(Cc4ccc(NC(C)=O)cc4)c4ccccc43)[C@H]2C)cc1, the composite z-score is reported as 1.22.
For c1ccc(C2NCCc3c2[nH]c2ccccc32)cc1 (configuration not stated), the composite z-score was -0.805.
CC(=O)C[C@H](O)[C@@H](NC(=O)OC(C)(C)C)C(C)C showed a composite z-score of -1.54.
CO[C@H]1O[C@H](CO)[C@@H](OC(=O)Nc2ccc(C#N)cc2)[C@H](OC(=O)c2cc3ccccc3[nH]2)[C@H]1OC(=O)c1cc2ccccc2[nH]1 showed a composite z-score of 1.18.
Work on CO[C@@H]1COC(=O)[C@@H]2CCCN2C(=O)[C@@H](C)COC(=O)[C@H](COCc2ccccc2)NC(=O)CC=C[C@H]1C yielded a composite z-score of 0.692.
COc1ccc(O[C@H]2C=C[C@@H](c3ccccc3)O[C@@H]2COC(=O)CCC(C)=NO[C@H](C)c2cn([C@@H]3COC[C@H]3O)nn2)cc1 was tested, and the composite z-score was 0.225.
CC(CCC(=O)OC[C@H]1O[C@H](C#Cc2ccccc2)C=C[C@@H]1Oc1ccc(C)cc1)=NO[C@@H](C)c1cn([C@H](CO)Cc2ccccc2)nn1 was tested, and the composite z-score was 0.0769.
Compound CO[C@H]1COC(=O)[C@H](C)COC(=O)CC=C[C@@H](C)[C@H](OC)COC(=O)CC=C[C@@H]1C has a composite z-score of -0.774.
Compound CCc1cccc(NC(=O)O[C@H]2[C@H](OC(=O)Nc3ccc4c(c3)OCO4)[C@@H](OC(=O)Nc3ccc4c(c3)OCO4)[C@@H](OC)O[C@@H]2CO)c1 has a composite z-score of 1.25.
With CCOC(=O)C[C@H]1[C@H](OC(=O)c2cc3ccccc3oc2=O)[C@@H](NC(=O)c2ccc3ccccc3n2)c2cc(OCCCO)ccc2N1C(=O)c1ccccc1 the composite z-score was 0.803.
